{"source": "PubChem BioAssay AID1851", "about": "(National Center for Advancing Translational Sciences (NCATS), 2009)", "note": "Several values for one entry are separate records, joined by “and”; a condition that tells them apart may be missing. Identical values can stand only once. The whole screen tested about 16,000 compounds, of which about 4,000 (25%) were called active. Inconclusive results (about 26%) are left out. Calls come from the whole dose curve; as a rule, active = well fitted curve in the direction sought with a large enough effect; inconclusive = small, poorly fitted or top-dose-only effect, or effect the other way; inactive = no such curve, though single readings can be large or run the other way. These entries were drawn from the full list. % is set by controls: 0 for no effect and ±100 for the full control effect."}
{"molecular_target": "Cytochrome P450 2C9 (Homo sapiens) (UniProt P11712)", "sequence (P11712 whole entry, looked up)": "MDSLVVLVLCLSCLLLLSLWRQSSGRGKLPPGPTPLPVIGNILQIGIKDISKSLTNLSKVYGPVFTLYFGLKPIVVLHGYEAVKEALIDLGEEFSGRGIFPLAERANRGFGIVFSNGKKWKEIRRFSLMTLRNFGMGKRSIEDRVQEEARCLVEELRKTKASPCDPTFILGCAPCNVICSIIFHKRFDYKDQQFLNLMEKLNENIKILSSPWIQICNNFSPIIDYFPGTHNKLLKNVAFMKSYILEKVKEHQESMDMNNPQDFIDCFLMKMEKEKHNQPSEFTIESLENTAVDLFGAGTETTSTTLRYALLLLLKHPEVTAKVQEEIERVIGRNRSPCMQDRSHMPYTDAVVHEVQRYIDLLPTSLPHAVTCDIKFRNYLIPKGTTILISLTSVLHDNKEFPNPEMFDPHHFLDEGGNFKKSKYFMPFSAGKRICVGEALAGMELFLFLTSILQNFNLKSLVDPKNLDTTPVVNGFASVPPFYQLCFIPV", "assay": "Cytochrome panel assay with activity outcomes", "settings": "recombinant CYP, pro-luciferin dealkylation, luminescence, p450-cyp2c9; series mostly up to 57.1 µM"}
{"smiles": "CC(C)(C)Cn1nc(-c2ccc(Cl)cc2)c2c(N)ncnc21", "AC50": "inactive"}
{"smiles": "Cc1ccc(-c2ccc(CCC(=O)O)n2CC2CCCO2)cc1", "note": "(stereo not drawn)", "AC50": "inactive"}
{"smiles": "CC(C)Cn1c(N)c(C(=O)CSc2ccc3c(c2)OCCO3)c(=O)n(C)c1=O", "AC50": "3.55 µM (active)"}
{"smiles": "COc1ccc2c(c1)C(c1ccc([N+](=O)[O-])cc1)=NNC(c1ccco1)=N2", "AC50": "14.1 µM (active)"}
{"smiles": "c1ccc(-c2ccc(N3CCCC4(CCNCC4)C3)cc2)cc1", "AC50": "25.1 µM (active)"}
{"smiles": "CN1CCN(c2ccc([N+](=O)[O-])cc2NC(=O)c2ccccc2Cl)CC1", "AC50": "inactive"}
{"smiles": "CCOc1ccccc1Nc1ccc(N)cc1S(=O)(=O)O", "activity, negative = inhibition": "-6.23% [at 11.4 µM] (inactive)"}
{"smiles": "COc1ccc(N(CC(=O)NN=C2CCCC2)S(=O)(=O)c2ccccc2)cc1", "AC50": "10 µM (active)"}
{"smiles": "COc1ccccc1NC(=O)CCN1C(=O)C2CC=C(Cl)CC2C1=O", "note": "(stereo not drawn)", "AC50": "inactive"}
{"smiles": "O=C(O)c1cccc2cccc(-c3cccc4cccc(C(=O)O)c34)c12", "activity, negative = inhibition": "-4.84% [at 11.4 µM] (inactive)"}
{"smiles": "Cc1ccc(C)c(-c2cc(C(=O)Nc3sc(C)c(C)c3C(N)=O)c3ccccc3n2)c1", "AC50": "0.794 µM (active)"}
{"smiles": "NS(=O)(=O)c1cc(C(=O)O)cc(N2CCCC2)c1Oc1ccccc1", "AC50": "inactive"}
{"smiles": "NC/C=C\\C(=O)O", "AC50": "inactive"}
{"smiles": "Cc1ccc(N(C(=O)c2csnn2)C(C(=O)NC(C)(C)C)c2cccs2)cc1", "note": "(stereo not drawn)", "AC50": "inactive"}
{"smiles": "CC1=C(C(=O)OCc2ccccc2)C(c2ccc([N+](=O)[O-])cc2)NC(=O)N1CCCCCC(=O)O", "note": "(stereo not drawn)", "AC50": "15.8 µM (active)"}
{"smiles": "COCCn1c(=O)c(-c2cccc(Cl)c2)nc2cncnc21", "AC50": "inactive"}
{"smiles": "CCN1C(=O)[C@H]2[C@H]3[C@H](O)[C@H](O)C/C(=N/OC[C@@H](O)COCc4ccco4)[C@@H]3CC[C@@H]2C1=O", "activity, negative = inhibition": "21.5% [at 11.4 µM] (inactive) and 18.6% [at 11.4 µM] (inactive)"}
{"smiles": "CC(C)NC(=O)/C(=N\\O)c1ccccc1", "AC50": "inactive"}
{"smiles": "Cc1nn(-c2ccccc2)c2c1C(=O)N(Cc1ccccc1)C(=O)C(C)(C)C2", "AC50": "17.8 µM (active)"}
{"smiles": "O=c1c(-c2ccc(F)cc2)nc2cncnc2n1C1CC1", "AC50": "inactive"}
{"smiles": "N#Cc1cccc(-c2cc(NCc3cccs3)ncn2)c1", "activity, negative = inhibition": "-9.65% [at 2.29 µM] (inactive)"}
{"smiles": "CCCC(=O)Nc1ccc(C(=O)/C=C/c2ccc(SC)cc2)cc1", "AC50": "1.78 µM (active)"}
{"smiles": "CC(=O)c1c(O)c(C)c(-c2ccccc2)n(-c2ccccc2)c1=O", "AC50": "14.1 µM (active)"}
{"smiles": "O=C1c2ccccc2C(=O)N1CC1c2ccccc2CCN1S(=O)(=O)c1ccccc1", "note": "(stereo not drawn)", "AC50": "3.16 µM (active)"}
{"smiles": "CCSC(N)=Nc1ccc(C(F)(F)F)cc1", "AC50": "inactive"}
{"smiles": "CCOC(=O)COc1ccc(/C=C/[N+](=O)[O-])c(OCC(=O)OCC)c1", "AC50": "7.94 µM (active)"}
{"smiles": "COc1cccc(CNCc2ccc(SC)cc2)c1OC", "AC50": "inactive"}
{"smiles": "O=C(c1cccc(F)c1)N1CCC2(CC1)CN(Cc1ccccc1)C2", "AC50": "inactive"}
{"smiles": "NCCCc1c(-c2ccccc2)nc(N)[nH]c1=O", "activity, negative = inhibition": "-12.1% [at 11.4 µM] (inactive)"}
{"smiles": "CC(C)c1ccc(NC(=O)N(CCc2nc3ccccc3[nH]2)C2CCCC2)cc1", "AC50": "7.94 µM (active)"}
{"smiles": "CN(Cc1ccco1)c1cc(-c2ccc3c(c2)OCO3)ncn1", "activity, negative = inhibition": "-13% [at 2.29 µM] (inactive)"}
{"smiles": "CC1(C)CC(=O)C2=C(C1)Nc1cc3c(cc1C2c1ccc(F)cc1)OCO3", "note": "(stereo not drawn)", "AC50": "4.47 µM (active)"}
{"smiles": "CC(=O)Nc1ccc(S(=O)(=O)NCCc2ccc(F)cc2)cc1", "AC50": "inactive"}
{"smiles": "COCCn1c(=O)c(-c2cccs2)nc2cnc(Oc3ccccc3)nc21", "AC50": "3.98 µM (active)"}
{"smiles": "Nc1nc(Cl)nc2c1ncn2[C@@H]1O[C@@H](CO)[C@@H](O)[C@H]1O", "AC50": "inactive"}
{"smiles": "CC1=NNC(=O)C1CCC(=O)N/N=C\\c1ccccc1[N+](=O)[O-]", "note": "(stereo not drawn)", "AC50": "inactive"}
{"smiles": "COC(=O)[C@@]1(Cc2ccc(F)cc2)[C@H]2c3cc(C(=O)N4CCCC4)n(CCc4ccc(OC)c(Br)c4)c3C[C@H]2CN1C(=O)c1ccccc1", "AC50": "3.16 µM (active)"}
{"smiles": "CN1CCN(c2ncc3nc(-c4cc(F)cc(F)c4)c(=O)n(C4CC4)c3n2)CC1", "AC50": "10 µM (active)"}
{"smiles": "CC(C)(C)CNCCO", "activity, negative = inhibition": "3.65% [at 11.4 µM] (inactive)"}
{"smiles": "Cc1cccc(NC(=O)NNC(=O)c2cc(-c3ccccc3Cl)nc3ccccc23)c1", "AC50": "1.58 µM (active)"}
{"smiles": "ON(CCc1ccncc1)Cc1ccccc1", "AC50": "3.98 µM (active)"}
{"smiles": "CCN1C(=O)C(CC(=O)Nc2ccc(OC)cc2)N(Cc2cccs2)C1=S", "note": "(stereo not drawn)", "AC50": "7.08 µM (active)"}
{"smiles": "Cn1c(SCC(=O)c2ccc3c(c2)Cc2ccccc2-3)nnc1-c1ccccc1", "AC50": "8.91 µM (active)"}
{"smiles": "O=C(O)c1ccc(C(=O)Nc2cccc3ccccc23)c(C(=O)O)c1", "activity, negative = inhibition": "-2.72% [at 11.4 µM] (inactive)"}
{"smiles": "CCn1c(SCC(=O)Nc2ccc3c(c2)OCCO3)nc2c(c1=O)SC(C)C2", "note": "(stereo not drawn)", "AC50": "2 µM (active)"}
{"smiles": "N#Cc1cccc(-c2nccc(-n3ccnc3)n2)c1", "activity, negative = inhibition": "5.77% [at 2.29 µM] (inactive)"}
{"smiles": "CCCOc1ccc(Cn2c(C)nc([N+](=O)[O-])c2SCC(O)COC)cc1[N+](=O)[O-]", "note": "(stereo not drawn)", "AC50": "11.2 µM (active)"}
{"smiles": "C/C(CCN1CCCCc2nc(C)c(C)cc21)=N\\O[C@@H](C)c1cc(-c2c(C)cc(C)cc2C)no1", "AC50": "2.51 µM (active)"}
{"smiles": "COc1ccc(C(=O)N2CCC[C@@]3(CCN(C(=O)Nc4ccccc4)C3)C2)cc1", "AC50": "inactive"}
{"smiles": "C#CCN(C)CCCOc1ccc(Cl)cc1Cl", "AC50": "inactive"}
{"smiles": "Cc1ccccc1-c1nc(N(C)Cc2ccco2)c2ccccc2n1", "activity, negative = inhibition": "-11% [at 2.29 µM] (inactive)"}
{"smiles": "COc1ccccc1-c1cncnc1N1CCN(C)CC1", "activity, negative = inhibition": "3.41% [at 2.29 µM] (inactive)"}
{"smiles": "O=C(O)CCSC1=NCCN1", "activity, negative = inhibition": "2.01% [at 11.4 µM] (inactive)"}
{"smiles": "CCCN=Cc1c(CCC)[nH]n(-c2nc3ccccc3s2)c1=O", "AC50": "10 µM (active)"}
{"smiles": "Cc1ccc(-c2cc(C(F)F)n3ncc(C(=O)Nc4c(C)nn(Cc5c(Cl)cccc5Cl)c4C)c3n2)cc1", "AC50": "1 µM (active)"}
{"smiles": "O=C(CCN1CCCCC1)N1CCc2c([nH]c3ccccc23)[C@H]1c1cccnc1", "activity, negative = inhibition": "2.98% [at 11.4 µM] (inactive)"}
{"smiles": "CNC(=O)[C@H]1O[C@H](n2cnc3c(NCc4cccc(I)c4)ncnc32)[C@@H](O)[C@@H]1O", "AC50": "inactive"}
{"smiles": "CCOC(=O)c1cnc(-c2ccccc2)nc1Oc1ccc(Cl)cc1", "AC50": "inactive"}
{"smiles": "O=C(c1ccccc1-c1nc(-c2ccccc2)no1)N1CCOCC1", "AC50": "14.1 µM (active)"}
{"smiles": "Cc1cc(C)c2nc(-c3ccccn3)cc(C(=O)Nc3ccc(S(=O)(=O)Nc4cc(C)on4)cc3)c2c1", "AC50": "7.08 µM (active)"}
{"smiles": "O=C(c1cnccn1)N1CCC2(CC1)CN(Cc1nccs1)C2", "AC50": "inactive"}
{"smiles": "COC(=O)[C@@H]1C[C@H]1[C@@H](NC(=O)c1cc(C)nn1C)c1ccccc1", "AC50": "inactive"}
{"smiles": "COCC(=O)N1CCC2(CC1)CN(Cc1ccccc1OC)C2", "AC50": "inactive"}
{"smiles": "Cc1cc(NC(=O)CSc2nc3ccsc3c(=O)n2CCCCC(=O)O)no1", "AC50": "inactive"}
{"smiles": "Cc1cc(OC(=O)c2ccccc2Cl)cc(=O)n1C", "AC50": "10 µM (active)"}
{"smiles": "CCc1ccc(-c2csc(NC(=O)C3CCCO3)c2C(=O)OC(C)C)cc1", "note": "(stereo not drawn)", "AC50": "4.47 µM (active)"}
{"smiles": "c1cncc(CNCc2cccnc2)c1", "activity, negative = inhibition": "16% [at 11.4 µM] (inactive)"}
{"smiles": "CC(C)NC(=O)N1CCC2(CC1)CCN(S(C)(=O)=O)CC2", "AC50": "inactive"}
{"smiles": "O=C(CSc1nc2ccccc2s1)Nc1nccs1", "AC50": "inactive"}
{"smiles": "CN(C)c1ncnc2ccc(-c3ccccc3C(F)(F)F)cc12", "activity, negative = inhibition": "-18.7% [at 2.29 µM] (inactive)"}
{"smiles": "CC(C)n1c(N2CCN(C(=O)Nc3ccccc3)CC2)nc2ccccc21", "AC50": "6.31 µM (active)"}
{"smiles": "COc1ccc2c(c1OC)C(=O)OC2Nc1ncccc1C", "note": "(stereo not drawn)", "AC50": "inactive"}
{"smiles": "CC(C)(C)CC(C)(C)c1ccc(OCOCCOCCO)c(Cc2cc(C(C)(C)CC(C)(C)C)cc(Cc3cc(C(C)(C)CC(C)(C)C)ccc3OCOCCOCCO)c2OCOCCOCCO)c1", "AC50": "inactive"}
{"smiles": "COC(=O)C/C=C\\[C@@H](C)[C@@H](/C=N\\O[C@@H](C)c1cn([C@H]2COC[C@H]2O)nn1)NS(=O)(=O)c1ccc(C)cc1", "activity, negative = inhibition": "16% [at 11.4 µM] (inactive)"}
{"smiles": "COc1ccc(NC(=O)N2CC3(CCN(S(=O)(=O)c4ccccc4)CC3)C2)cc1", "AC50": "inactive"}
{"smiles": "CCCOc1ccc(/C=C/C(=O)Nc2ccc([N+](=O)[O-])cc2C)cc1OC", "AC50": "inactive"}
{"smiles": "COc1ccc(N(CC(=O)Nc2cccc(C)c2)S(=O)(=O)c2c(C)n[nH]c2C)cc1", "AC50": "1.41 µM (active)"}
{"smiles": "NC(Cc1ccccc1)=NCC(=O)O", "activity, negative = inhibition": "-1.5% [at 11.4 µM] (inactive)"}
{"smiles": "Cc1ccc(NC(=O)/C(=C\\c2ccc([N+](=O)[O-])cc2)NC(=O)c2ccccc2)cc1", "AC50": "11.2 µM (active)"}
{"smiles": "CCCN(CCC)C(=S)NC(=O)c1ccc(Cl)cc1Cl", "AC50": "3.55 µM (active)"}
{"smiles": "O=c1[nH]ncn2cccc12", "AC50": "inactive"}
{"smiles": "Cc1ccc(-c2nn(-c3ccccc3)cc2/C=N/NS(=O)(=O)c2ccccc2)cc1", "AC50": "7.94 µM (active)"}
{"smiles": "CN1CCc2cc(Cl)c(O)cc2[C@H](c2ccccc2)C1", "AC50": "inactive"}
